Source: PubChem BioAssay (NCATS)
Results filed as inconclusive are left out. Calls of active or inactive are those of the source. Calls follow the shape of the dose curve; as a rule, active = well fitted curve in the direction sought with a large enough effect; inconclusive = small, poorly fitted or top-dose-only effect, or another doubt; inactive = no such curve, though single readings can be large; an effect the other way counts as inactive or inconclusive.

Legend:
[1] = test system: UISO; assay: qHTS assay to identify novel small-molecules to repurpose for Merkel cell carcinoma treatment (AID 1296009); details: MCC and control cell lines, CellTiter-Glo viability, 72 h; series mostly up to 46 µM; also: nearly all actives have a fitted effect of over 60% in size; also: potency is read from the fitted curve at half-maximal effect
How it was run: (§1)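 Cells were incubated with compound for 72 hr at 37 degree celsius before CellTiter-Glo addition. Luminescence was normalized with no-cell wells as full cytotoxicity and DMSO as baseline.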

[2] = test system: WaGa; assay: as above; details: MCC and control cell lines, CellTiter-Glo viability, 72 h; series mostly up to 46 µM
How it was run: as §1

[3] = test system: CAOV3; assay: Primary qHTS to identify gynecologic anti-cancer compounds using libraries of approved drugs and bioactive compounds (AID 1345084); details: Gynecologic cancer cell panel viability, ATPlite luminescence, 48 h; series mostly up to 57.5 µM; also: nearly all actives have a fitted effect of over 55% in size; also: potency is read from the fitted curve at half-maximal effect
How it was run: (§2)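 Five-concentration response, 48 h; readout is ATP-driven luciferase luminescence.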

[4] = test system: CASKI; assay: as above; details: Gynecologic cancer cell panel viability, ATPlite luminescence, 48 h; series mostly up to 57.5 µM
How it was run: as §2

[5] = test system: Hek293T; assay: as above; details: Gynecologic cancer cell panel viability, ATPlite luminescence, 48 h, control line for the selectivity index; series mostly up to 57.5 µM
How it was run: as §2

[6] = test system: JEG-3; assay: as above; details: Gynecologic cancer cell panel viability, ATPlite luminescence, 48 h; series mostly up to 57.5 µM
How it was run: as §2

[7] = test system: OV90; assay: as above; details: Gynecologic cancer cell panel viability, ATPlite luminescence, 48 h; series mostly up to 57.5 µM
How it was run: as §2

[8] = test system: PA-1; assay: as above; details: Gynecologic cancer cell panel viability, ATPlite luminescence, 48 h; series mostly up to 57.5 µM
How it was run: as §2

[9] = test system: SKOV3; assay: as above; details: Gynecologic cancer cell panel viability, ATPlite luminescence, 48 h; series mostly up to 57.5 µM
How it was run: as §2

[10] = test system: Es-2; assay: as above; details: Gynecologic cancer cell panel viability, ATPlite luminescence, 48 h; series mostly up to 57.5 µM
How it was run: as §2

[11] = test system: HeLa; assay: as above; details: Gynecologic cancer cell panel viability, ATPlite luminescence, 48 h; series mostly up to 57.5 µM
How it was run: as §2

[12] = test system: Tov-21-G; assay: as above; details: Gynecologic cancer cell panel viability, ATPlite luminescence, 48 h; series mostly up to 57.5 µM
How it was run: as §2

[13] = test system: Tov112D; assay: as above; details: Gynecologic cancer cell panel viability, ATPlite luminescence, 48 h; series mostly up to 57.5 µM
How it was run: as §2

[14] = Drug repurposing screens with cells derived from glioblastoma tumor samples (AID 1345199); details: GBM patient neurospheres viability, ATP luminescence, 48 h; also: nearly all actives have a fitted effect of over 40% in size; also: potency is read from the fitted curve at half-maximal effect
How it was run: (§3)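 Four patient lines of CD133+ GBM neurospheres were screened at several concentrations; hits were retested in those lines plus three slower-growing GBM lines, using 48-hour treatment and ATP-based viability.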

[15] = test system: astro; assay: as above; details: viability, ATP luminescence, 48 h; series mostly up to 45.9 µM
How it was run: as §3

[16] = test system: C33A; assay: Primary qHTS to identify gynecologic anti-cancer compounds using libraries of approved drugs and bioactive compounds (AID 1345084); details: Gynecologic cancer cell panel viability, ATPlite luminescence, 48 h; series mostly up to 57.5 µM; also: nearly all actives have a fitted effect of over 55% in size; also: potency is read from the fitted curve at half-maximal effect
How it was run: as §2

[17] = qHTS assay to identify inhibitors of the type 1 interferon - major histocompatibility complex class I in skeletal muscle: Counter screen cell viability and HiBit confirmation (AID 1347412); details: iHSKM muscle cells + IFN-b, HiBiT or CellTiter-Glo, 24 h; Potency: HiBiT; Viability, at 45.9 µM (top of the series); also: nearly all actives have a fitted effect of over 60% in size
How it was run: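 Duplicate plates, pinned identically: one read for HiBiT-tagged endogenous HLA-B luminescence, the other for ATP-content viability via CellTiter Glo. Cells were genome-engineered human myoblasts given 4 ng/ml IFN-b; compounds 12-pt, 1:3 from 46 uM final; 24 hr exposure.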

[18] = at 45.9 µM (top of the series), tumour line B
[19] = at 46.1 µM (top of the series), tumour line C
% is scaled to controls: 0 for no effect and ±100 for the full control effect.

COC(=O)c1cc(Cl)ccc1NS(=O)(=O)C(F)(F)F
active: Potency [3] 25.1 µM
inactive: Potency [1] | Potency [2] | Potency [4] | Potency [5] | Potency [6] | Potency [7] | Potency [8] | Potency [9]

O=C(O)CNC(=O)CNC(=O)CNC(=O)CSC(=O)c1ccccc1
inactive: Potency [1] | Potency [2] | Potency [4] | Potency [10] | Potency [11] | Potency [5] | Potency [6] | Potency [7] | Potency [8] | Potency [12] | Potency [13] | activity, negative = cell killing [14, 18] 2.75% | activity, negative = cell killing ([14]; at 45.9 µM (top of the series), tumour line D) -4.9% | activity, negative = cell killing ([14]; at 46 µM (top of the series), tumour line A) -23.1% | activity, negative = cell killing [14, 19] -10.1% | Potency [15]

O=C(OCCN1CCOCC1)c1cccnc1Nc1cccc(C(F)(F)F)c1
inactive: Potency [1] | Potency [16] | Potency [3] | Potency [4] | Potency [10] | Potency [11] | Potency [5] | Potency [6] | Potency [8] | Potency [9] | Potency [12] | Potency [13]

COc1ccc2c(c1)c(CC(=O)OC/C=C(\C)CC/C=C(\C)CCC=C(C)C)c(C)n2C(=O)c1ccc(Cl)cc1
inactive: Potency [1] | Potency [16] | Potency [3] | Potency [4] | Potency [10] | Potency [11] | Potency [5] | Potency [6] | Potency [7] | Potency [8] | Potency [9] | Potency [12] | Potency [13]

CCOC(=O)C1=C(C)NC(C)=C(C(=O)OCC)C1c1ccccc1/C=C/C(=O)OC(C)(C)C
active: Potency [1] 26.6 µM | Potency [2] 23.7 µM
inactive: Potency [10] | Potency [11] | Potency [5] | Potency [6] | Potency [7] | Potency [8] | Potency [12] | Potency [13]

CN1CC[C@H](c2c(O)cc(O)c3c(=O)cc(-c4ccccc4Cl)oc23)[C@H](O)C1
active: Potency [1] 0.473 µM | Potency [16] 1.26 µM | Potency [4] 0.708 µM | Potency [10] 0.708 µM | Potency [11] 0.794 µM | Potency [8] 0.447 µM | Potency [13] 1.12 µM
inactive: Potency [6]

Cc1ccc(CCn2c3c(c4cc(Cl)ccc42)CN(C)CC3)cn1
inactive: Potency [1] | Potency [16] | Potency [3] | Potency [4] | Potency [10] | Potency [11] | Potency [5] | Potency [6] | Potency [7] | Potency [8] | Potency [9] | Potency [12] | Potency [13]

CN(C)CCOC1=Cc2ccccc2Sc2ccc(Cl)cc21
inactive: Potency [1] | Potency [16] | Potency [3] | Potency [4] | Potency [10] | Potency [11] | Potency [5] | Potency [6] | Potency [8] | Potency [9] | Potency [12] | Potency [13]

CCCCCOc1ccccc1/C(=C\SC)n1ccnc1
active: Potency [1] 18.8 µM
inactive: Potency [16] | Potency [3] | Potency [4] | Potency [10] | Potency [5] | Potency [6] | Potency [7] | Potency [12] | Potency [13]

C[C@H](CN1CCCC1)C(=O)c1ccc(C(F)(F)F)cc1
inactive: Potency [1] | Potency [2] | Potency [3] | Potency [4] | Potency [10] | Potency [11] | Potency [5] | Potency [6] | Potency [7] | Potency [8] | Potency [9] | Potency [12] | Potency [13] | activity, negative = cell killing [14, 18] -26.9% | activity, negative = cell killing [14, 19] -22.1% | Potency [15]

COC(=O)C1=C(C)NC(COC(N)=O)=C(C(=O)OC(C)C)C1c1cccc(Cl)c1Cl (stereo unspecified)
inactive: Potency [1] | Potency [16] | Potency [3] | Potency [4] | Potency [10] | Potency [11] | Potency [5] | Potency [6] | Potency [7] | Potency [8] | Potency [9] | Potency [12] | Potency [13] | activity, negative = cell killing [14, 18] 0.976% | Potency [17]
active: Potency ([14]; tumour line A) 8.91 µM | Potency ([14]; tumour line D) 12.6 µM

CC(=O)/C=C/C=C1/C2CCC(C2)C1(C)C (stereo unspecified)
inactive: Potency [1] | Potency [16] | Potency [3] | Potency [4] | Potency [10] | Potency [11] | Potency [5] | Potency [6] | Potency [7] | Potency [9] | Potency [12] | Potency [13]

CO[C@@H]1[C@@H](OC)[C@H](C)[C@@](O)(CC(=O)O)O[C@H]1[C@H](C)[C@H]1O[C@@]2(CC[C@@](C)([C@H]3CC[C@@](C)([C@@H]4O[C@@H]([C@H]5O[C@](C)(O)[C@H](C)C[C@@H]5C)C[C@@H]4OC4C[C@H](OC)[C@@H](OC)[C@H](C)O4)O3)O2)C[C@H](O)[C@H]1C (stereo partly specified)
active: Potency [1] 0.596 µM | Potency [2] 0.335 µM | Potency [3] 14.1 µM | Potency [10] 10 µM | Potency [5] 2.82 µM | Potency [6] 6.31 µM | Potency [7] 1.78 µM | Potency [12] 11.2 µM | Potency [13] 11.2 µM | Potency [15] 1.58 µM

Cc1oc(-c2ccccc2)nc1CCC(=O)c1ccc(CC2SC(=O)NC2=O)cc1 (stereo unspecified)
inactive: Potency [1] | Potency [16] | Potency [3] | Potency [4] | Potency [10] | Potency [11] | Potency [5] | Potency [6] | Potency [7] | Potency [8] | Potency [9] | Potency [12] | Potency [13]
